Inconclusive results are not listed. A structure can be active in one record and inactive in another. Calls of active or inactive are those of the source. The calls were made as follows, unless noted: active = hit-call score of the fitted dose curve at least 0.9, where 1 is the maximum; inconclusive = response in the unintended direction; inactive = score below 0.9.
How the values were obtained:
[1] = biological target: Estrogen receptor (Homo sapiens) (UniProt P03372); assay: OT_ERa_GFPERaERE_0480: Odyssey Thera (OT) 8-hour HeLa Transcription Induction Assay for Estrogen Receptor (AID 2283381; active = hit-call score of the fitted dose curve at least 0.9, where 1 is the maximum; inactive = score below 0.9)
Chain of Estrogen receptor (Homo sapiens) (P03372 whole entry, looked up): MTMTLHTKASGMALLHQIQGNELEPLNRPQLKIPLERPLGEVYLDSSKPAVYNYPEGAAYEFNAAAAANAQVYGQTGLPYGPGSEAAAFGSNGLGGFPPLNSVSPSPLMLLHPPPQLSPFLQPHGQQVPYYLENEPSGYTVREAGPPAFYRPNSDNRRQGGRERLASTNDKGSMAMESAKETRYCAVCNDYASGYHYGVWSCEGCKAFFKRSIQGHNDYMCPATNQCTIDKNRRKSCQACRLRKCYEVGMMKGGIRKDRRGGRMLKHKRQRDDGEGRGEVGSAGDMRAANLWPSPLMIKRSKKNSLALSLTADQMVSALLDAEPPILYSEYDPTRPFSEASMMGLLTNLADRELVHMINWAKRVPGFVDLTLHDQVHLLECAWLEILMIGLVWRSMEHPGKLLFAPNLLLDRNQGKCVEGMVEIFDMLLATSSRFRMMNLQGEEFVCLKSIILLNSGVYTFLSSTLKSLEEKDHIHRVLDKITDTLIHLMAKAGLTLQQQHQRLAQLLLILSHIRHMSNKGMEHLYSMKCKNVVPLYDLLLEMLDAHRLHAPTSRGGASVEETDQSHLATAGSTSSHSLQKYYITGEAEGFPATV
Procedure, shortened: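 GFP-ERE reporter, HeLa, 8 h exposure. Readout: fluorescence microscopy, high-content image analysis. Fit direction positive vs DMSO negative control.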

[2] = biological target: Estrogen receptor (Homo sapiens) (UniProt P03372); assay: OT_ERa_GFPERaERE_0120: Odyssey Thera (OT) 2-hour HeLa Transcription Induction Assay for Estrogen Receptor (AID 2283382)
Procedure, shortened: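 Fluorescence microscopy read-out: inducible fluorescent protein reporter in HeLa cells, imaged 2 h post-dose. Signal increase over DMSO negative control fitted as single primary endpoint via high content image analysis.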

[3] = biological target: Bile acid receptor (Homo sapiens) (UniProt Q96RI1); assay: OT_FXR_FXRSRC1_0480: Odyssey Thera (OT) 8-hour HEK293T Protein-Complementation Assay for Farnesoid X receptor/SRC-1 Co-activator (AID 2283383)
Chain of Bile acid receptor (Homo sapiens) (Q96RI1 whole entry, looked up, the tested form may be a part): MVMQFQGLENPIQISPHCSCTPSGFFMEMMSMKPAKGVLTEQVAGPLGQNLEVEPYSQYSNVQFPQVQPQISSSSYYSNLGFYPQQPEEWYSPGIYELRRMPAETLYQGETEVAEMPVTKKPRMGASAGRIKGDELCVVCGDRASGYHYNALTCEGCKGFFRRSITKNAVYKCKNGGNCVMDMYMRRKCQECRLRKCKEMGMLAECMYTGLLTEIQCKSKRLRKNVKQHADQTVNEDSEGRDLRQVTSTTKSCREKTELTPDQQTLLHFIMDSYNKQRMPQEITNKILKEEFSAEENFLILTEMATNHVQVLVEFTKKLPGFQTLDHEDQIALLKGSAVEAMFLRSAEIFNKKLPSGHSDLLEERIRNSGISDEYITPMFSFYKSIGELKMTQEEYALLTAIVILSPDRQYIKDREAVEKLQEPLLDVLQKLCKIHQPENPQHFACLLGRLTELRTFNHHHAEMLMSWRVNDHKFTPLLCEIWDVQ
Procedure, shortened: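 Fluorescence intensity read-out, 8 h post-dose, HEK293T protein-fragment complementation; FXR bait and SRC-1 prey each linked to reporter fragments. Activity scored as signal increase over DMSO negative control.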

[4] = biological target: Retinoic acid receptor RXR-alpha (Homo sapiens) (UniProt P19793); assay: OT_NURR1_NURR1RXRa_0480: Odyssey Thera (OT) 8-hour HEK293T Protein Complementation Assay for Nurr1/retinoid X receptor (RXR) (AID 2283385)
Chain of Retinoic acid receptor RXR-alpha (Homo sapiens) (P19793 whole entry, looked up, the tested form may be a part): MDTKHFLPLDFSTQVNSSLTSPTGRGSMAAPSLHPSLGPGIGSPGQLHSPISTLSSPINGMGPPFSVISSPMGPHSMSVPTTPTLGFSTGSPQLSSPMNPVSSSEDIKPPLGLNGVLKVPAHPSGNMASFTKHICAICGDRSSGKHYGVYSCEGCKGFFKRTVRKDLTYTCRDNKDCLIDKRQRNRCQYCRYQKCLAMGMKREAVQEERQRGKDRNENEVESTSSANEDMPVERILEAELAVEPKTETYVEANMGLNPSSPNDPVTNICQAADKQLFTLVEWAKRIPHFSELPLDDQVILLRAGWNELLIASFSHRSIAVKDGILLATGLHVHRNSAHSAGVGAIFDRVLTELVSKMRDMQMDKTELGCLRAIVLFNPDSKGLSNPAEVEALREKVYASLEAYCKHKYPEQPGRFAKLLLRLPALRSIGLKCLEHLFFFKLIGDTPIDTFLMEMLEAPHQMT
Procedure, shortened: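 Read-out: fluorescence from protein-fragment complementation between Nurr1 and RXRα in human HEK293T cells, 8 h after dosing. DMSO served as negative control; increased signal counted as activity.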

[5] = biological target: Retinoic acid receptor RXR-alpha (Homo sapiens) (UniProt P19793); assay: OT_NURR1_NURR1RXRa_1440: Odyssey Thera (OT) 24-hour HEK293T Protein Complementation Assay for Nurr1/retinoid X receptor (RXR) (AID 2283386)
Procedure, shortened: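 Fluorescence PCA read-out; HEK293T; 24 h post-dose; bait/prey fused to reporter fragments; gain-of-signal fit vs DMSO negative control.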

[6] = biological target: Peroxisome proliferator-activated receptor gamma (Homo sapiens) (UniProt P37231); assay: OT_PPARg_PPARgSRC1_0480: Odyssey Thera (OT) 8-hour Protein-Complementation Assay for Peroxisome Proliferator-activated Receptor Gamma / SRC-1 Co-activator (AID 2283387)
Chain of Peroxisome proliferator-activated receptor gamma (Homo sapiens) (P37231 whole entry, looked up, the tested form may be a part): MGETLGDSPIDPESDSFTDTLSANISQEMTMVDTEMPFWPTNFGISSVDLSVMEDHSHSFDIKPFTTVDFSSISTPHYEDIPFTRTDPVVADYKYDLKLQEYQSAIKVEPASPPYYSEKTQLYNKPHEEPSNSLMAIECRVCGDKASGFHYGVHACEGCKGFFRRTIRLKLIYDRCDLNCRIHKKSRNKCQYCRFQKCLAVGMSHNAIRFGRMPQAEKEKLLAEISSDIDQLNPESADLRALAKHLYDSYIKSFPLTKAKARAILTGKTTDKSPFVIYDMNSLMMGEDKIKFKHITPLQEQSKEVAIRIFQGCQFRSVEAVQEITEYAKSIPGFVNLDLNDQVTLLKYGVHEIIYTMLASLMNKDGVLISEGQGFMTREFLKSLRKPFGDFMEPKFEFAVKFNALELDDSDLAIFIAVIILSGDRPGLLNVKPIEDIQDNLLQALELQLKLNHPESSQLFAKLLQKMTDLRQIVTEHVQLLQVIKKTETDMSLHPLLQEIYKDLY
Procedure, shortened: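 Read-out: 488 nm N/C fluorescence ratio from complemented Venus YFP fragments, ≥350 cells per image, gain-of-signal fitted against DMSO baseline. Fusions of PPARg/SRC-1 with IFP1/IFP2 expressed transiently in HEK293T; compounds applied 8 h.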

[7] = biological target: Peroxisome proliferator-activated receptor gamma (Homo sapiens) (UniProt P37231); assay: OT_PPARg_PPARgSRC1_1440: Odyssey Thera (OT) 24-hour Protein-Complementation Assay for Peroxisome Proliferator-activated Receptor Gamma/ SRC-1 Co-activator (AID 2283388)
Procedure, shortened: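 HEK293T transiently transfected with PPARg/SRC-1 split-Venus YFP fusions 48 h before dosing, then treated 24 h at 37C. Fixed cells imaged; nuclear/cytoplasmic 488 nm fluorescence ratio, gain of signal versus DMSO.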

[8] = ATG_XTT_Cytotoxicity: Cytotoxicity Assessment in the Attagene TRANS-FACTORIAL HepG2 Assay (AID 2283584);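 as to AC50: XTT signal for cell number as viability in transfected HepG2 cells; cells exposed to compound for 24 h before reading; active means loss of viability signal versus DMSO baseline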
Procedure, shortened: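 HepG2 cells transiently transfected with GAL4-UAS multiple reporter units, dosed 24 h; cytotoxicity read by XTT as loss of signal versus DMSO baseline.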

[9] = TOX21_p53_BLA_p2_viability: Viability Assessment in the Tox21 HCT-116 p53 Agonism Beta-lactamase Assay, Phase 2 (AID 2283591);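 also: compound exposure lasted 16 h at 37 °C; actives lower the ATP signal meaning cytotoxicity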
Procedure, shortened: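 Cytotoxicity readout: CellTiter-Glo ATP luminescence, 30 min at room temperature, after the beta-lactamase read. Cells were HCT116 exposed 16 h at 37C to compounds pin-transferred at 217-fold dilution from DMSO stocks.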

[10] = CEETOX_H295R_11DCORT: CeeTox H295R High-throughput Steroidogenesis Assay for 11-Deoxycortisol (11DCORT) (AID 2283432; active = hit-call score of the fitted dose curve at least 0.9, where 1 is the maximum; inactive = score below 0.9); conditions: actives raise or lower the signal
Procedure, shortened: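 H295R cells; 10 uM forskolin prestim 48 h; compound in 0.1% DMSO 48 h; media extracted with MTBE; 11-deoxycortisol by LC-MS/MS, 7-point standard curve; gain/loss vs DMSO baseline; viability by MTT in same wells.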

[11] = CEETOX_H295R_OHPREG: CeeTox H295R High-throughput Steroidogenesis Assay for OH-Pregnenolone (OHPREG) (AID 2283434; active = hit-call score of the fitted dose curve at least 0.9, where 1 is the maximum; inactive = score below 0.9); conditions: actives raise or lower the signal
Procedure, shortened: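 Secreted 17alpha-hydroxypregnenolone measured by HPLC-MS/MS after liquid-liquid extraction. Human adrenal H295R cells received 48 h forskolin (10 uM) stimulation before 48 h chemical exposure at 0.1% final DMSO; MTT viability in same wells; bidirectional fit against DMSO.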

[12] = CEETOX_H295R_OHPROG: CeeTox H295R High-throughput Steroidogenesis Assay for OH-Progesterone (OHPROG) (AID 2283435; active = hit-call score of the fitted dose curve at least 0.9, where 1 is the maximum; inactive = score below 0.9;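 as to AC50: 17alpha-hydroxyprogesterone secreted into medium measured by HPLC-MS/MS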); conditions: actives raise or lower the signal
Procedure, shortened: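 HPLC-MS/MS quantification of 17alpha-hydroxyprogesterone secreted by H295R cells after 48 h chemical exposure, following 48 h 10 uM forskolin prestimulation. Gain or loss of signal fitted relative to DMSO. Viability checked by MTT in the same wells.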

[13] = CEETOX_H295R_CORTIC: CeeTox H295R High-throughput Steroidogenesis Assay for Corticosterone (CORTIC) (AID 2283437; active = hit-call score of the fitted dose curve at least 0.9, where 1 is the maximum; inactive = score below 0.9); conditions: actives raise or lower the signal
Procedure, shortened: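 Medium corticosterone was quantified by tandem mass spectrometry following 48 hours of chemical exposure (0.1% DMSO) in human H295R cells previously stimulated 48 hours with 10 uM forskolin. Viability checked by MTT; chemicals diluted and retested when viability fell below 70%.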

[14] = CEETOX_H295R_CORTISOL: CeeTox H295R High-throughput Steroidogenesis Assay for Cortisol (AID 2283438; active = hit-call score of the fitted dose curve at least 0.9, where 1 is the maximum; inactive = score below 0.9;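 also: cortisol secreted into medium quantified by LC-MS/MS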); conditions: actives raise or lower the signal
Procedure, shortened: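 Read-out: cortisol in culture medium by reverse-phase C18 HPLC with ESI-positive tandem MS, after MTBE liquid-liquid extraction. Cells: human adrenal H295R, forskolin-primed (10 uM, 48 h) before 48 h chemical exposure in 0.1% DMSO.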

[15] = CEETOX_H295R_DOC: CeeTox H295R High-throughput Steroidogenesis Assay for DOC (AID 2283439; active = hit-call score of the fitted dose curve at least 0.9, where 1 is the maximum; inactive = score below 0.9); conditions: actives raise or lower the signal
Procedure, shortened: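 Human adrenocortical H295R cells, passages up to 10, received 10 uM forskolin for 48 h before chemical addition. After another 48 h exposure in 0.1% DMSO, secreted DOC was measured by LC-MS/MS, with gain or loss fitted against DMSO controls.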

[16] = CEETOX_H295R_ESTRADIOL: CeeTox H295R High-throughput Steroidogenesis Assay for Estradiol (AID 2283440; active = hit-call score of the fitted dose curve at least 0.9, where 1 is the maximum; inactive = score below 0.9;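 also: estradiol secreted into medium quantified by LC-MS/MS after dansyl derivatisation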); conditions: actives raise or lower the signal
Procedure, shortened: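 H295R cells pre-stimulated 48 h with 10 uM forskolin, then exposed 48 h to chemical in 0.1% DMSO. Medium estradiol quantified by MTBE extraction, dansyl derivatisation and HPLC-MS/MS; bidirectional fit versus DMSO; MTT viability required >/=70%.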

[17] = CEETOX_H295R_ESTRONE: CeeTox H295R High-throughput Steroidogenesis Assay for Estrone (AID 2283441; active = hit-call score of the fitted dose curve at least 0.9, where 1 is the maximum; inactive = score below 0.9;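 also: estrone secreted into medium measured by LC-MS/MS after dansyl derivatization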); conditions: actives raise or lower the signal
Procedure, shortened: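 Forskolin-stimulated H295R cells are treated 48 h with chemical, and estrone in the medium is measured by LC-MS/MS. Activity is fitted in both directions relative to DMSO controls, with chemicals diluted until MTT viability reaches at least 70%.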

[18] = CEETOX_H295R_PROG: CeeTox H295R High-throughput Steroidogenesis Assay for Progesterone (PROG) (AID 2283442; active = hit-call score of the fitted dose curve at least 0.9, where 1 is the maximum; inactive = score below 0.9); conditions: actives raise or lower the signal
Procedure, shortened: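 H295R adrenal cells prestimulated 48 h with 10 uM forskolin, then exposed 48 h to test chemical in 0.1% DMSO. Progesterone in medium quantified by HPLC-MS/MS after MTBE extraction; viability checked by MTT in same wells.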

[19] = CEETOX_H295R_ANDR: CeeTox H295R High-throughput Steroidogenesis Assay for Androstenedione (ANDR) (AID 2283436; active = hit-call score of the fitted dose curve at least 0.9, where 1 is the maximum; inactive = score below 0.9); conditions: actives raise or lower the signal
Procedure, shortened: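 Medium from 48 h chemical-treated H295R adrenal cells was extracted with MTBE and androstenedione measured by LC-MS/MS. Activity was fit in both directions relative to DMSO. Cytotoxic concentrations were re-tested after dilution until MTT viability reached ≥70%.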

[20] = CEETOX_H295R_TESTO: CeeTox H295R High-throughput Steroidogenesis Assay for Testosterone (TESTO) (AID 2283457; active = hit-call score of the fitted dose curve at least 0.9, where 1 is the maximum; inactive = score below 0.9); conditions: actives raise or lower the signal
Procedure, shortened: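 H295R adrenal cells, passage ≤10, exposed to chemicals for 48 h. Testosterone in medium measured by MTBE extraction and HPLC-MS/MS against a 7-point standard curve. Bidirectional fit versus DMSO; MTT viability checked in the same wells.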

Measured: AC50

CC(C)(C)c1ccc(OC(=O)c2ccccc2O)cc1
active: [3] 35.6 µM | [4] 50 µM | [5] 89 µM
inactive: [1] | [2] | [6] | [7] | [8] | [9]

C=C1C2CCC(C2)C1(C)C (stereo not given)
inactive: [1] | [2] | [6] | [7] | [8] | [9]

c1ccc2c(c1)ccc1cc3c(ccc4ccccc43)cc12
inactive: [1] | [2] | [3] | [5] | [9]

NC(CO)(CO)CO
inactive: [1] | [4] | [5] | [6] | [7] | [8] | [9]

CC(C)C1=CC2=CC[C@@H]3[C@](C)(CCC[C@@]3(C)C(=O)O)[C@H]2CC1
inactive: [1] | [4] | [5] | [6] | [7] | [8]
active: [9] 58.9 µM

S=C(NC1CCCCC1)NC1CCCCC1
inactive: [10] | [11] | [12] | [13] | [14] | [15] | [16] | [17] | [18] | [8]

O=S(=O)(O)c1ccccc1C=Cc1ccc(-c2ccc(C=Cc3ccccc3S(=O)(=O)O)cc2)cc1
inactive: [1] | [4] | [6] | [7] | [8] | [9]
active: [5] 66.8 µM

C=COCCCC
inactive: [10] | [11] | [12] | [19] | [13] | [14] | [15] | [16] | [17] | [18] | [20] | [8]

O=c1cc(-c2ccccc2)oc2ccccc12
inactive: [1] | [4] | [5] | [6] | [7] | [8]

CCCCCCC1(C)CCC(=O)O1 (stereo not given)
inactive: [1] | [6] | [7] | [8]

CCCCCCCC/C=C\CCCCCCCC(=O)OCCO
active: [4] 38.4 µM | [5] 38.7 µM
inactive: [1] | [6] | [7] | [8]

CCCc1ccc(OC)cc1
inactive: [1] | [6] | [7] | [8]

CCCCCCCCCCOS(=O)(=O)O
inactive: [1] | [4] | [6] | [7] | [8] | [9]

COC(=O)c1c(C)cc(O)c(C)c1O
active: [12] 26.3 µM | [18] 59.5 µM
inactive: [1] | [6] | [7] | [11] | [16] | [17] | [8] | [9]

CC1=CC[C@H]2C[C@@H]1C2(C)C
inactive: [5] | [6] | [7] | [9]
active: [1] 93.4 µM

Cc1ccc(N/N=c2\c(=O)cc/c(=N/Nc3ccc(S(=O)(=O)O)cc3)c2=O)c(C)c1
inactive: [1] | [6] | [7] | [9]

c1c[nH]cn1
inactive: [1] | [6] | [7] | [8]

CCO[Si](C)(OCC)OCC
inactive: [1] | [5] | [8] | [9]

CC(C)=CCC[C@H](C)CCO
inactive: [1] | [5] | [7] | [8]
active: [4] 75.8 µM

CCCCC/C=C\C/C=C\CCCCCCCC(=O)OC
active: [4] 12 µM | [5] 50 µM | [9] 66.2 µM
inactive: [1] | [6] | [7] | [9]

CNC(=S)NN
active: [4] 50 µM
inactive: [1] | [5] | [6] | [7] | [8]

O=C(Nc1ccccc1SSc1ccccc1NC(=O)c1ccccc1)c1ccccc1
inactive: [10] | [11] | [12] | [13] | [14] | [15] | [16] | [17] | [18]

Cc1cc(C)c(C(=O)O)c(C)c1
active: [1] 93 µM
inactive: [5] | [6] | [7] | [8]

OC1CCCC1
inactive: [1] | [5] | [6] | [7]

CCCCCCCC[N+](C)(CCCCCCCC)CCCCCCCC
inactive: [1] | [6] | [7]
active: [8] 9.48 µM

O=C(O)CCCC[C@@H]1SC[C@@H]2NC(=O)N[C@@H]21
inactive: [1] | [4] | [5] | [6] | [7] | [8]

CO[Si](CCC1CCC2OC2C1)(OC)OC (stereo not given)
inactive: [10] | [11] | [12] | [19] | [13] | [14] | [15] | [18] | [20] | [8]

CC(C)(C)c1ccc(N)cc1
inactive: [1] | [4] | [5] | [6] | [7] | [8]

NC(=O)N=NC(N)=O
inactive: [1] | [6] | [7] | [8] | [9]

CCCCNc1ccc(NCCCC)c2c1C(=O)c1ccccc1C2=O
active: [12] 0.164 µM | [18] 0.208 µM
inactive: [10] | [11] | [19] | [13] | [14] | [15] | [16] | [17] | [20] | [8]

— PubChem BioAssay (EPA / NIEHS)
